Hit rate of the full screen: of about 1,200 compounds, about 65 (5%) were called active.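 The calls were made as follows: active = at either tested dose, response and 90th-percentile vesicle-stain brightness of CD8 cells under set limits and under 9% cells vesicle-bound; inactive = the rest.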 Shown is part of a subset that was picked to be rich in actives.
Assay: modulators of CD8 T cell-vesicle binding, confirmation, cherry-picked primary hits, two concentrations (AID 2810);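 also: lower values mean blocking of vesicle binding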;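 as to percent response (vesicle binding): ratio of mean FL2 vesicle stain of CD8+ cells to that row's control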
Conditions: 2C CD8+ T cell-vesicle binding, flow cytometry; for double positive events: CD8+/vesicle+ events
[1] = at 15.4 µM, stronger effect = lower value

Row | SMILES | double positive events (at 7.7 µM) [%] | double positive events [1] [%] | percent response (vesicle binding) [1] | percent response (vesicle binding) (response, at 7.7 µM) [%]
1 | CC(NS(=O)(=O)c1ccc(Cl)c(Cl)c1)C(=O)OCC(=O)N1CCCCCC1 (configuration not stated) | 27.5 | 12.9 | 182% (inactive) | 284
2 | CC(C)(C)NC(=O)COc1ccc(CNCc2ccccn2)cc1 | 21.6 | 5.1 | 32.8% (active) | 227
3 | COc1ccc(N(CC(=O)O)S(C)(=O)=O)cc1OC | 24.1 | 30.5 | 229% (inactive) | 691
4 | CSc1ccccc1NC(=O)CN(C)C(=O)c1ccc2c(c1)OCCO2 | 45.7 | 7.6 | 133% (inactive) | 295
5 | COc1ccc(OC)c(C(c2nnnn2CCC(C)C)N2CCN(C(=O)c3ccco3)CC2)c1 (configuration not stated) | 33.6 | 30.5 | 242% (inactive) | 208
6 | Cc1ccc(NC(=S)N(CCCN2CCOCC2)Cc2cccs2)c(C)c1 | 8.8 | 24.8 | 268% (inactive) | 149
7 | O=C(Cn1cc(C(F)(F)F)cc(Cl)c1=O)NCCc1ccc(Cl)cc1Cl | 11.1 | 1.7 | 16.3% (active) | 149
8 | Cc1ccc(C(=O)NCCCN2CCOCC2)c(C)c1 | 30.7 | 0.7 | 30.4% (active) | 440
9 | COc1ccc([C@H]2CC(=O)C=C(c3cc(F)ccc3OC)C2)cc1 | 19.1 | 16.3 | 198% (inactive) | 138
10 | COc1ccc(/C(O)=C2/C(=O)C(=O)N(Cc3cccnc3)C2c2ccco2)cc1OC (configuration not stated) | 23.3 | 0.8 | 27% (active) | 360
11 | COc1cc(F)c(C2=CC(=O)C[C@H](c3ccc(F)cc3)C2)cc1F | 24.2 | 13.4 | 170% (inactive) | 320
12 | C/C(=N\NC(=O)Cn1cc([N+](=O)[O-])cn1)c1ccco1 | 23.5 | 26.1 | 268% (inactive) | 291
13 | CN(C)S(=O)(=O)c1cccc(-n2sc3ccccc3c2=O)c1 | 4.4 | 2.1 | 52.8% (active) | 173
14 | CCCCN(C(=O)CCCc1nc2ccccc2s1)c1c(N)n(CC(C)C)c(=O)[nH]c1=O | 14.2 | 7.8 | 50.8% (inactive) | 386
15 | Cc1cc(C)c(C(=O)N2CCCC(N3CCN(c4ccc(F)cc4)CC3)C2)o1 (configuration not stated) | 39.2 | 14.9 | 236% (inactive) | 688
16 | CCc1noc(C)c1C(=O)OC(C)C(=O)Nc1ccc2c(c1)OCO2 (configuration not stated) | 32.8 | 2.5 | 22% (active) | 329
17 | COc1ccccc1CNC(=O)COc1ccc(C)cc1 | 13.1 | 5.2 | 56.4% (active) | 222
18 | CC(=O)NN1C(=O)c2ccccc2NC1c1ccco1 (configuration not stated) | 23 | 11.1 | 280% (inactive) | 361
19 | O=C(O)c1ccc(N2C(=O)CC(SC(=Nc3ccccc3)Nc3ccccc3)C2=O)cc1 (configuration not stated) | 19.3 | 18.5 | 276% (inactive) | 663
20 | CC(OC(=O)c1ccc2c(c1)C(=O)N(Cc1ccncc1)C2=O)C(=O)Nc1cccc(Cl)c1Cl (configuration not stated) | 16.7 | 30.5 | 343% (inactive) | 266
21 | Cc1ccc(C(=O)OCC(=O)NC2CCCCC2)o1 | 35.5 | 14 | 244% (inactive) | 265
22 | O=C(CC1=NCCNC(c2ccccc2)C1)c1ccccc1O (configuration not stated) | 6.2 | 1.7 | 65.1% (inactive) | 316
23 | COc1ccc(NC(=O)C2CCC(C(C)(C)C)CC2)cc1S(=O)(=O)N1CCCCC1 (configuration not stated) | 17.3 | 13.7 | 203% (inactive) | 135

Row | SMILES | double positive events (at 7.7 µM) [%] | double positive events [1] [%] | percent response (vesicle binding) [1] | percent response (vesicle binding) (response, at 7.7 µM) [%]
24 | O=C(NCC1CCCO1)C(=O)NCC(c1ccco1)N1CCN(c2ccc(F)cc2)CC1 (configuration not stated) | 35.6 | 10.4 | 199% (inactive) | 266
25 | CCn1c(=O)cc(SCC(=O)N(C)Cc2ccccc2)c2ccccc21 | 24.8 | 14 | 193% (inactive) | 224
26 | Cc1ccc(S(=O)(=O)N2CCC(NC(=O)c3ccccc3)CC2)cc1 | 28.6 | 28.6 | 425% (inactive) | 558
27 | COc1ccc(NC(=O)COC(=O)c2cc(Cl)ccc2O)cc1S(=O)(=O)N1CCCCC1 | 27 | 23.1 | 366% (inactive) | 227
28 | O=C(CN1C(=O)COc2ccc(S(=O)(=O)N3CCCC3)cc21)NC1CC1 | 21.1 | 16.7 | 459% (inactive) | 268
29 | S=c1sc2c(N3CCOCC3)ncnc2n1-c1ccccc1 | 9.4 | 12.2 | 206% (inactive) | 355
30 | CCOc1ccc(/C(O)=C2/C(=O)C(=O)N(CCN(CC)CC)C2c2cccs2)cc1 (configuration not stated) | 17.2 | 26.6 | 300% (inactive) | 187
31 | Cc1ccc(C(=O)NC2CCCc3c2cnn3-c2ccc(F)cc2F)cn1 (configuration not stated) | 33.7 | 15 | 329% (inactive) | 658
32 | OC[C@H]1O[C@@H](Oc2ccc3cc(Br)ccc3c2)[C@H](O)[C@@H](O)[C@H]1O | 14.4 | 27.5 | 389% (inactive) | 493
33 | COc1ccccc1NS(=O)(=O)c1cc(NC(=O)CNC(=O)c2cc(C)cc(C)c2)ccc1C | 21 | 0.9 | 39.6% (active) | 218
34 | COc1ccc(-c2cccc3c2NC(=O)C3=O)cc1OC | 7.8 | 26.1 | 427% (inactive) | 305
35 | CC(C)NC(=O)NC(=O)COC(=O)c1ccc(F)cc1F | 29.2 | 19.1 | 385% (inactive) | 423
36 | COc1ccccc1-c1nnc(NC(=O)c2ccc(S(=O)(=O)N3CCOCC3)cc2)o1 | 7 | 8.1 | 284% (inactive) | 264
37 | O=S(=O)(NN=C1CCCCCCC1)c1ccc(Br)cc1 | 13.7 | 7.3 | 144% (inactive) | 120
38 | c1coc(-c2nc3c4c5c(sc4ncn3n2)CCCC5)c1 | 17.3 | 13.1 | 71% (inactive) | 187
39 | CCCCNC(=O)c1cnc2n(c1=O)CCS2 | 38.7 | 14.7 | 184% (inactive) | 399
40 | Cc1c(NS(=O)(=O)CC23CCC(CC2=O)C3(C)C)c(=O)n(-c2ccccc2)n1C (configuration not stated) | 14.2 | 1.9 | 37.7% (active) | 260
41 | Cc1cccc(NS(=O)(=O)c2ccc(Oc3ccccc3)cc2)n1 | 19.3 | 10.1 | 148% (inactive) | 86.6
42 | COc1ccc(OC)c(NC(=O)c2ccccc2SC)c1 | 56.3 | 35.3 | 242% (inactive) | –
43 | CC(C)(C)NC(=O)CON=C1c2ccccc2-c2ccccc21 | 8.8 | 30.6 | 361% (inactive) | 203
44 | Cc1ccc2oc(=O)c(/C=C(\O)c3sc(C)nc3C)nc2c1 | 17.5 | 0.7 | 16.1% (active) | 163
45 | O=C(c1ccc(N2C(=O)C3CC=C(Cl)CC3C2=O)cc1)N1CCCCC1 (configuration not stated) | 19.3 | 5.2 | 56.9% (active) | 195
46 | CCCN(Cc1ccc(N(C)C)cc1)CC1CC1 | 16.6 | 22.1 | 413% (inactive) | 436

Row | SMILES | double positive events (at 7.7 µM) [%] | double positive events [1] [%] | percent response (vesicle binding) [1] | percent response (vesicle binding) (response, at 7.7 µM) [%]
47 | Cc1ccc(C)c(OC(=O)c2cncc(Br)c2)c1 | 18.1 | 15.8 | 147% (inactive) | 268
48 | CCOC(=O)CSc1nc(C)nc2c1sc1nc(C)c(C(C)=O)c(-c3ccc(OC)cc3)c12 | 22.7 | 7.5 | 128% (inactive) | 327
49 | CCOC(=O)N1CCN(C(=O)c2ccc(N3CCCC3=O)cc2)CC1 | 9.7 | 22.5 | 213% (inactive) | 150
50 | Cc1c(NC(=S)NC(=O)CCc2ccccc2)c(=O)n(-c2ccccc2)n1C | 21.8 | 30.2 | 295% (inactive) | 278
51 | CCOc1ccc(CCNC(=O)CCS(=O)(=O)c2ccc(C)cc2)cc1OCC | 12.8 | 11.7 | 215% (inactive) | 177
52 | COc1ccc(C2=Nc3cc(C)ccc3OC2)cc1 | 12.1 | 2 | 53.5% (active) | 546
53 | Cc1oc(-c2ccccc2)nc1Cn1cccc1C1=NC(c2ccccc2)CO1 (configuration not stated) | 13.6 | 14.5 | 105% (inactive) | 179
54 | Cc1ncc([N+](=O)[O-])n1Cc1cccc(F)c1 | 7.3 | 11.5 | 118% (inactive) | 274
55 | O=C(/C(=N\Nc1ccc(Br)cc1)Sc1nnnn1-c1ccccc1)c1ccccc1 | 9.1 | 14.4 | 176% (inactive) | 308
56 | CCOC(=O)c1c(NC(=O)CN2C(=O)NC3(CCC(C)CC3)C2=O)sc(C)c1-c1ccc(C)cc1 (configuration not stated) | 33.5 | 23.6 | 559% (inactive) | 363
57 | COc1ccc(NCc2nc3ccccc3n2CCOc2ccccc2)cc1 | 35.8 | 10.6 | 221% (inactive) | 261
58 | Cc1nnc(NC(=O)c2ccc(S(=O)(=O)N(C)c3ccccc3)cc2)s1 | 9.6 | 37.9 | 156% (inactive) | 134
59 | CCc1ccccc1NC(=O)NCc1ccc2c(c1)OCO2 | 17.2 | 20 | 361% (inactive) | 479
60 | CCCCn1nc(C(=O)N2CCN(S(=O)(=O)c3ccccc3)CC2)c2ccccc2c1=O | 16.5 | 2.2 | 57.2% (inactive) | 484
61 | COc1ccc([C@H]2CC(=O)C=C(c3c(C)cc(C)cc3C)C2)cc1 | 12.5 | 5.7 | 49.9% (active) | 132
62 | O=C(N/N=C/c1c(O)n(Cc2ccco2)c(=O)[nH]c1=O)c1ccccc1 | 36.4 | 21.6 | 275% (inactive) | 418
63 | COc1ccc(F)c(CN2CCC(n3nccc3NC(=O)C3CCOC3)CC2)c1 (configuration not stated) | 29.1 | 10.9 | 235% (inactive) | 538
64 | CSCCC(NC(=O)c1ccc(=O)n(C)n1)c1nc2ccccc2[nH]1 (configuration not stated) | 14.9 | 0.9 | 42% (active) | 254
65 | CC(=O)COc1ccc2c(-c3ccccc3)cc(=O)oc2c1 | 10.8 | 8.7 | 123% (inactive) | 165
66 | COc1ccc([N+](=O)[O-])cc1N(CC(=O)O)S(C)(=O)=O | 9.6 | 19.3 | 127% (inactive) | 281
67 | O=C1c2cccc3c2[C@H](CCC3)CN1[C@@H]1CN2CCC1CC2 | 19.9 | 28.1 | 727% (inactive) | 238

Reference: PubChem BioAssay AID2810 (NMMLSC, 2010)
